Hit rate of the full screen: of about 87,000 compounds, about 360 (0.41%) were called active. This is one part of a sample in which actives are shown more often than they occur. A number with no mark means an inactive call. Cut-off read from the data, not from the text of the source: active = cytotoxicity above about 50%; inactive = the rest.

This experiment is described as follows: HT1080 cell viability loss – fluorescence readout (AID 620).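 Note: cells exposed to compound overnight then 4 h with Alamar Blue; 0% = vehicle DMSO and 100% = killing control.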 The following applies: at 10 µM, active compounds read high.
`Cc1cc(C)n(-c2nnc(C)n2/N=C/c2cc(Br)ccc2OCc2ccccc2)n1`: the cytotoxicity was 5.9%.

As for `COc1ccccc1N1CCN(C(=O)C2c3ccccc3Oc3ccccc32)CC1`, the cytotoxicity was 56% (active).

In the case of `CC(C)N(c1ccccc1)c1ccc(NC(=O)C2CCCO2)cc1` (stereo not drawn), the cytotoxicity was -3.8%.

On to `Cc1cc(NC(=O)C2CC(=O)OC2c2ccccc2)no1` (stereo not drawn), for which the cytotoxicity was 10.6%.

With `Cc1ccc2cc(CN(Cc3ccco3)C(=O)c3cccs3)c(=O)[nH]c2c1`, the cytotoxicity is 59.8% (active).

As for `OCCN1CCN(CCCN2c3ccccc3Sc3ccc(C(F)(F)F)cc32)CC1`, the cytotoxicity was 91.7% (active).

`CC1=CC(C)(C)N(C(=O)CSc2nccn2C)c2cc(C)ccc21`: the cytotoxicity was -6.8%.

As to `C[C@@H](C(=O)NCCc1c[nH]c2ccccc12)[C@@H]1C[C@@]1(C)[C@@H](NC(=O)OCc1ccccc1)c1ccccc1`, the cytotoxicity was 0.9%.

Turning to `CCOc1ccc(NC2=NC(C(=O)NCc3ccccc3)CC(=O)N2)cc1` (stereo not drawn), the cytotoxicity is 7.4%.

For the compound `Cc1cccc(N(C(=O)Nc2ccccc2)C2=NCC(C)S2)c1` (stereo not drawn), the cytotoxicity is -2.6%.

Consider `CC1CC(C)CN(C(=O)c2ccccc2Nc2ccc(SC(F)F)cc2)C1` (stereo not drawn), for which the cytotoxicity was -5.3%.

Consider `Cc1c(C(=O)N2CCOCC2)[nH]c2c1C(=O)CC(c1ccc(Cl)cc1)C2` (stereo not drawn), for which the cytotoxicity was 5.8%.

Consider `O=C(Nc1cccc(-c2nc3ccccc3o2)c1)c1ccc(N2C(=O)C3C4C=CC(C4)C3C2=O)cc1` (stereo not drawn), for which the cytotoxicity is 21.5%.

`O=C(CSCCc1ccccn1)Nc1ccccn1`: the cytotoxicity was 3.4%.

In the case of `CCOc1ccc(N2C(=O)CSC23CCCCC3)cc1`, the cytotoxicity is -10.8%.

Consider `COc1cccc(C(=O)NCC(=O)N2CCC(C)CC2)c1`, for which the cytotoxicity is 7.2%.

Consider `Cc1noc(C)c1COc1ccc(C(=O)OCC(=O)N2CC(=O)Nc3ccccc32)cc1`, for which the cytotoxicity is -12.1%.

On to `COc1ccc(N(CC(=O)Nc2cc(C)ccc2OC)S(=O)(=O)c2c(C)noc2C)cc1`, for which the cytotoxicity is -2.6%.

For the compound `COC(=O)CSc1nc(-c2ccc(F)cc2)cc(C(F)(F)F)n1`, the cytotoxicity is -10%.

As for `CCOc1ccc(C(=O)N2CCCC2)cc1OC`, the cytotoxicity is 4.1%.

On to `COc1ccc(CNC(=O)C2CC(c3ccc(F)cc3)=NO2)cc1` (stereo not drawn), for which the cytotoxicity was 3.2%.

On to `Cn1nc(-c2ccccc2)c(-c2nc(-c3cccc(C(F)(F)F)c3)no2)c1Cl`, for which the cytotoxicity was 6.9%.

Consider `O=C(O)CNc1nc(-c2ccccc2)nc2ccccc12`, for which the cytotoxicity is -10.9%.

Consider `CCC(=O)N1CCN(c2ccc(NC(=O)c3cc4ccccc4o3)cc2)CC1`, for which the cytotoxicity is 1.3%.

`CCc1ccc(C2(O)CC(C(F)(F)F)=NN2C(=O)Cc2ccc([N+](=O)[O-])cc2)cc1` (stereo not drawn): the cytotoxicity is 2.2%.

For `Cc1nn2c(-c3ccc(Cl)cc3Cl)nnc2s1`, the cytotoxicity is 7.1%.

Take `COC(=O)Nc1nc2ccc(Sc3ccccc3)cc2[nH]1`: the cytotoxicity is 62.2% (active).

Regarding `Cc1ccc2c(c1)[C@@H]1CN(C)CC[C@@H]1N2S(=O)(=O)c1ccc(F)cc1`, the cytotoxicity was 3.2%.

For `Nc1nc(SCC(=O)Nc2ccccc2Sc2ccc(Cl)cc2)n[nH]1`, the cytotoxicity is 74.3% (active).

With `COc1ccc2nc(-c3ccccc3)[nH]c2c1`, the cytotoxicity is 28.2%.

For the compound `CN1CCN(C2=C(Cl)C(=O)C(c3cnc(N4CCCCC4)s3)=C(Cl)C2=O)CC1`, the cytotoxicity was 37.1%.

Turning to `COc1ccc(C)cc1NC(=O)NC1CCN(Cc2ccccc2)CC1`, the cytotoxicity was 3%.

As to `COc1ccc(C(c2nnnn2C2CCCC2)N2CCN(C3CCCC3)CC2)cc1OC` (stereo not drawn), the cytotoxicity is -1.8%.

Turning to `CCOC(=O)c1ccc2ncc(C(=O)OCC)c(NCc3ccco3)c2c1`, the cytotoxicity was 1.9%.

For `CCOC(=O)N1CCN(c2c(N3CCN(c4ccccn4)CC3)c(=O)c2=O)CC1`, the cytotoxicity was -3%.

For the compound `Cc1cc(C)n(-c2c(F)c(F)c(CO)c(F)c2F)n1`, the cytotoxicity is -14.3%.

On to `CC(=O)Oc1ccc(C)cc1-n1nc2ccccc2n1`, for which the cytotoxicity was -18.3%.

As to `COc1ccc(C2C(C(C)=O)=C(O)C(=O)N2C)c(OC)c1` (stereo not drawn), the cytotoxicity is 5.8%.

For the compound `CCCOCCOC(=O)c1[nH]c2c(c1C)C(=O)CC(c1cc(OC)ccc1OC)C2` (stereo not drawn), the cytotoxicity was 1.3%.

Regarding `Cc1ccc(S(=O)(=O)NCc2cccnc2)s1`, the cytotoxicity was -11.9%.

Regarding `COC(=O)CNC(=O)[C@@]1(C)C=C[C@@H](Cc2ccccc2)N1C(=O)OC`, the cytotoxicity is 89.9% (active).

As for `O=C(N/N=C/C(Br)=C/c1ccccc1)c1n[nH]c2c1CCC2`, the cytotoxicity was 66.4% (active).

For the compound `O=C(CN(C(=O)Cn1nnc(-c2cccs2)n1)c1ccc2c(c1)OCCO2)NCC1CCCO1` (stereo not drawn), the cytotoxicity was -1.3%.

Turning to `Cc1ccc(NC2=NCC(=O)N2Cc2ccccc2)c(C)c1`, the cytotoxicity was -14.9%.

As for `CCC(C(=O)NC1CCCC1)N(Cc1cccs1)C(=O)Cn1nnc(-c2ccc(OC)c(OC)c2)n1` (stereo not drawn), the cytotoxicity was -0.6%.

`O=C(Nc1ccc(N2CCOCC2)c(Cl)c1)c1ccc(Br)o1`: the cytotoxicity was 51.4% (active).

On to `CCC(=O)NCC(c1cccs1)N1CCOCC1` (stereo not drawn), for which the cytotoxicity was -3.1%.

On to `CCOC(=O)c1[nH]c(C)c(C(=O)Nc2cc(Cl)ccc2C)c1C`, for which the cytotoxicity is 52% (active).

In the case of `COc1ccc(C(=O)Oc2ccc(/C=N/O)cc2)cc1`, the cytotoxicity was 2.6%.

As to `O=C(Nc1cccc(Cl)c1)N(CCN1CCOCC1)Cc1cccc(Cl)c1`, the cytotoxicity was 24%.

In the case of `COc1ccc(-c2c/c(=N\c3nc(-c4ccccc4)c(C)s3)c3ccccc3o2)cc1O`, the cytotoxicity is 60% (active).

Regarding `Cn1cnnc1SCC(=O)Nc1ccccc1`, the cytotoxicity is 5.5%.

As for `O=C(Nc1ccc2nc(-c3cccs3)[nH]c2c1)c1cccs1`, the cytotoxicity was 17%.

For `Cc1ccc(C(=O)c2nocc2C(=O)c2cccs2)cc1`, the cytotoxicity is -9.5%.

For the compound `O=C(COc1ccc(S(=O)(=O)Nc2ccccc2)cc1)N1CCOCC1`, the cytotoxicity was -4.7%.

For `O=C(CSc1nc2ncc(Br)cc2[nH]1)Nc1ccc2c(c1)OCO2`, the cytotoxicity is 2.1%.

In the case of `Cc1cc(NC(=O)c2oc3ccccc3c2C)ccc1-n1cnnn1`, the cytotoxicity is 75.3% (active).

For `O=S(=O)(N1CCOCC1)n1nnc2ccccc21`, the cytotoxicity is -4.1%.

Consider `Cc1cccc2cc(C#N)c(SCC(=O)N3CC(=O)Nc4ccccc43)nc12`, for which the cytotoxicity is 62.5% (active).

As to `C[C@@H](NC(=O)c1coc(=O)c(Br)c1)c1ccccc1`, the cytotoxicity was 2.9%.

With `Fc1ccc(C2C3=C(Nc4ncnn42)c2ccccc2OC3c2ccncc2)cc1` (stereo not drawn), the cytotoxicity is 14.5%.

On to `CC1=CC(C)(C)Nc2ccc(OC(=O)CN3C(=O)C4CCCCC4C3=O)cc21` (stereo not drawn), for which the cytotoxicity is -1%.

With `O=C(NCc1ccncc1)Nc1ccc(F)cc1`, the cytotoxicity was 14.7%.

For the compound `O=C(NC1CCCCCC1)c1cc2n(n1)C(C(F)(F)F)CC(c1ccco1)N2` (stereo not drawn), the cytotoxicity was -4.1%.

For `C=CC1C(N2CCOCC2)C(C)(C)S1(=O)=O` (stereo not drawn), the cytotoxicity is 0.5%.

Regarding `Cc1ccnc(NS(=O)(=O)c2ccc(Oc3ccccc3)cc2)c1`, the cytotoxicity is 7.3%.

As to `Cc1nnc(Sc2nc(Sc3nnc(C)s3)nc(N3CCN(C)CC3)n2)s1`, the cytotoxicity is 59.7% (active).

Turning to `O=C(Nc1ccc(N2CCN(C(=O)c3ccco3)CC2)c(Cl)c1)c1c(F)c(F)c(F)c(F)c1F`, the cytotoxicity was -3%.

In the case of `Cc1ccc(-c2csc3ncn(/N=C/N(C)C)c(=O)c23)o1`, the cytotoxicity was 1.3%.

For `CCc1nc2c(sc3nc4c(cc32)COC(C)(C)C4)c(=O)n1Cc1ccco1`, the cytotoxicity is 1.2%.

For `CCNC(=O)c1ccccc1-c1nc(-c2ccccc2Cl)no1`, the cytotoxicity was -5.2%.

For the compound `COc1ccc(-c2cn3ccccc3n2)cc1OC`, the cytotoxicity is 14.9%.

As to `CCn1cc(C(=O)NCc2cccs2)c(=O)c2ccc(C)nc21`, the cytotoxicity is -4%.

Take `COc1ccc(C2CC(=O)N3C(=C2C#N)SCC3(O)c2ccccc2)cc1` (stereo not drawn): the cytotoxicity was 5.5%.

As for `Cc1nn(Cc2n[nH]c(=S)n2Cc2ccccc2)c(C)c1Cl`, the cytotoxicity is -7%.

`COc1ccc(-c2nc(-c3ccccc3)c(-c3cc([N+](=O)[O-])ccc3C)[nH]2)cc1O`: the cytotoxicity is 10.8%.

As to `c1ccc(-c2cn3c(n2)CCc2ccc4cccnc4c2-3)cc1`, the cytotoxicity was 37%.

`CC(C)(C)c1nc(CN2CCOCC2)ccc1O`: the cytotoxicity is -2.2%.

On to `Cc1ccc(C(=O)N2CCN(c3cccc(Cl)c3)CC2)cc1C`, for which the cytotoxicity was -5.4%.

For `COc1ccc2nc(-c3cccc(N)c3)[nH]c2c1`, the cytotoxicity is 33.4%.

As to `Cc1ccc(N=Nc2c(C)[nH][nH]c2=O)c(C)c1`, the cytotoxicity was 1.8%.

As to `CC1=NN(S(=O)(=O)c2ccc(F)cc2)C(=O)c2ccccc2O1`, the cytotoxicity was 0.4%.

In the case of `N#CC(c1ccccc1)c1ccc2c(C(F)(F)F)cc(C(F)(F)F)nc2n1` (stereo not drawn), the cytotoxicity is -4.8%.

Take `O=C(CN1CCN(c2ccccn2)CC1)N1c2ccccc2Sc2ccc(C(F)(F)F)cc21`: the cytotoxicity is 6.6%.

As for `Cc1cccc(N(C)C(=O)COc2cc(=O)n(C)c3ccccc23)c1`, the cytotoxicity is 2%.

On to `O=C(Nc1cccnc1)c1cc(-c2ccccc2)on1`, for which the cytotoxicity is 8.8%.

Turning to `COc1cc(CNc2ccc(C)c(C)c2)cc(OC)c1OC`, the cytotoxicity was 54.5% (active).

As for `CCOC(=O)c1c(NC(=O)CCl)sc(C(=O)N(CC)CC)c1C`, the cytotoxicity is 53.8% (active).

Consider `COc1ccc(OC)c(S(=O)(=O)n2nc(-c3ccccc3)cc2N)c1`, for which the cytotoxicity is -6.1%.

As for `COc1ccc(C2=NOC(C(=O)NCc3ccc(F)cc3)C2)cc1OC` (stereo not drawn), the cytotoxicity is 57.2% (active).

As to `O=C(Nc1ccc(N2CCOCC2)c(Cl)c1)c1c(F)c(F)c(F)c(F)c1F`, the cytotoxicity was 8.9%.

As to `COc1cc(C#N)ccc1OCC(=O)c1ccc2c(c1)OCCO2`, the cytotoxicity was -5.9%.

On to `CCOc1c(OC)cccc1C1CC(=O)Nc2cc3c(cc21)OCCO3` (stereo not drawn), for which the cytotoxicity is -3.8%.

Turning to `Cc1ccc(S(=O)(=O)N(C)c2ccc(OCC(=O)OCc3c(C)noc3C)cc2)cc1`, the cytotoxicity was 11.5%.

As for `CCOc1cc(/C=N/n2cnnc2)cc(Br)c1O`, the cytotoxicity was 0.3%.

As for `Cc1ccc(-c2csc3ncnc(NCCN4CCOCC4)c23)cc1`, the cytotoxicity is -10.9%.

For the compound `Cc1oc(-c2ccccc2F)nc1CS(=O)(=O)CC(=O)N1CCc2ccccc21`, the cytotoxicity is -3.2%.

For the compound `Cn1c(C(=O)N2CCC(C(=O)N3CCOCC3)CC2)cc2sccc21`, the cytotoxicity was 4.3%.

Source of the values: PubChem BioAssay AID620 (Sanford-Burnham Center for Chemical Genomics, 2007).
